High-throughput results (PubChem BioAssay)
An excerpt weighted towards active compounds, which were near 32% of everything screened.
CYP2C19 inh = human CYP2C19 inhibition; P33261; CYP2C19 Supersomes, luciferin-H EGE luminescence, 30 min; inhibition, % at 5 µM; actives 21% (n = 96,000); AID 778;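 active = CYP2C19 inhibition above a set limit at 5 µM in the primary screen, cut at about 50% in these data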;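 note: plate controls were negative control wells for no effect and 2.5 mM tranylcypromine positive control for full effect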
PostGolgi ctrl = inhibits growth of the yeast control strain | efflux-deficient yeast background strain, growth absorbance A615, 16 h | inhibition, % at 10 µM | actives 5% (n = 98,000)
CYP2C19 activ = activators of human cytochrome P450 2C19. activation factor at 5 µM. 96,000 tested, under 10 active. recombinant CYP2C19, luciferin-H EGE luminescence; hits give high values; 0 = fully inhibited enzyme, 1 = untreated enzyme;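 active = activation factor of at least 2 at 5 µM in the primary screen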;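 note: 0 = wells with 2.5 mM tranylcypromine and 1 = vehicle-only wells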
CYP2C9 activ = increases human cytochrome P450 2C9 activity; AID 1024; actives 1.4% (n = 96,000); activation factor at 5 µM; recombinant CYP2C9, luciferin-H conversion, luminescence; hits give high values; factor 1 = untreated enzyme, 0 = blocked;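 active = activation factor of 2 or more for CYP2C9 at a 5 µM dose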;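 note: 0 = sulfaphenazole-blocked wells and 1 = vehicle-only wells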
Target sequence (P11712 whole entry, looked up): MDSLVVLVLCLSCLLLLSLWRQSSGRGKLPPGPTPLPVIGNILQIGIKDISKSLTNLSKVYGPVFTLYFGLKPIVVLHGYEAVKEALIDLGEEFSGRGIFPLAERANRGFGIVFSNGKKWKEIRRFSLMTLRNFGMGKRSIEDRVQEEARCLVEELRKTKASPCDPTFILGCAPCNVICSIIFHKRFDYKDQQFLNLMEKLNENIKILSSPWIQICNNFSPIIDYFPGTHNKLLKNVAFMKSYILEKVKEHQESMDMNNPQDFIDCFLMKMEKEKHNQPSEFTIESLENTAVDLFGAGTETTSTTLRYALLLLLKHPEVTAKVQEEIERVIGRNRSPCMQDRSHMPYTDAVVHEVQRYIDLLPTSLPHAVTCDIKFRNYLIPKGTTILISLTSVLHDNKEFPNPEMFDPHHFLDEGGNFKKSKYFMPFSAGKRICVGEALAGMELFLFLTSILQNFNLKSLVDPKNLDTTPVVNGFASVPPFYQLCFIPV
CYP2C9 inh = blocks human cytochrome P450 2C9; P11712; CYP2C9 Supersomes, luciferin-H conversion, luminescence; inhibition, % at 5 µM; actives 20% (n = 96,000);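 active = blocking of liver enzyme CYP2C9 beyond about 50% at 5 µM, limit read from the data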
PostGolgi yeast = growth inhibition of a yeast mutant, post-Golgi transport screen; post-Golgi transport phenotypic cell assay; inhibition, % at 10 µM; actives 0.9% (n = 98,000);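 note: yeast cells grown in 1536-well plates; yeast grown about 18 h at 30C before absorbance read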
* marks the source's active call; other numbers are inactive results. Cut-off read from the data, not from the text of the source, unless noted: active = inhibition above about 30%; inactive = the rest.

`Cc1csc(C(C#N)C(=O)c2cc3ccccc3o2)n1` (stereo not drawn) gave CYP2C19 inh 4, PostGolgi ctrl 0, CYP2C19 activ 1, CYP2C9 activ 0.4, CYP2C9 inh 60* and PostGolgi yeast -5.
O=c1c2ccccc2nc(SCc2nnc(-c3ccccc3)o2)n1-c1ccc(F)cc1F was read as CYP2C19 inh 77*, PostGolgi ctrl 31*, CYP2C19 activ 0.2, CYP2C9 activ 0, CYP2C9 inh 99* and PostGolgi yeast 0.
For O=C1NC(=O)C(c2cn(-c3ccccc3)nc2-c2ccc(F)cc2)N1 (stereo not drawn) the results were CYP2C19 inh 21, PostGolgi ctrl -1, CYP2C19 activ 0.8, CYP2C9 activ 0.1, CYP2C9 inh 94* and PostGolgi yeast -1.
Cc1cc(S(=O)(=O)Nc2ccc3ccccc3c2)c(C)s1 was read as CYP2C19 inh 93*, PostGolgi ctrl 78*, CYP2C19 activ 0.1, CYP2C9 activ 0.4, CYP2C9 inh 64* and PostGolgi yeast -11.
`COc1cccc(N2CC(C(=O)Nc3ccc(C(=O)OC(C)C)cc3)CC2=O)c1` (stereo not drawn) gave CYP2C19 inh 51*, PostGolgi ctrl 12, CYP2C19 activ 0.5, CYP2C9 activ 0.3, CYP2C9 inh 71* and PostGolgi yeast 3.
Cc1cc(C(F)(F)F)n(-c2nc(C(=O)Nc3ccccc3Oc3ccccc3)cs2)n1 was read as CYP2C19 inh 5, PostGolgi ctrl 4, CYP2C19 activ 0.9, CYP2C9 activ 0.6, CYP2C9 inh 41 and PostGolgi yeast -5.
For Cc1nc(SCC(=O)c2c[nH]c3ccccc23)n[nH]1 the results were CYP2C19 inh 10, PostGolgi ctrl 32*, CYP2C19 activ 0.9, CYP2C9 activ 1.6, CYP2C9 inh -62 and PostGolgi yeast -4.
For O=C(Nn1cnnc1)C(Sc1ccccc1)c1ccccc1 (stereo not drawn) the results were CYP2C19 inh 61*, PostGolgi ctrl 13, CYP2C19 activ 0.4, CYP2C9 activ 0.3, CYP2C9 inh 74* and PostGolgi yeast 0.
c1coc(-c2nnc(SCc3cn4ccccc4n3)o2)c1 was read as CYP2C19 inh 46, PostGolgi ctrl 0, CYP2C19 activ 0.5, CYP2C9 activ 1, CYP2C9 inh -2 and PostGolgi yeast 3.
Cc1ccc(NC(=O)c2cnn(-c3ccccc3)c2NC(=O)c2ccco2)cc1 was read as CYP2C19 inh 14, PostGolgi ctrl 13, CYP2C19 activ 0.9, CYP2C9 activ 0.7, CYP2C9 inh 35 and PostGolgi yeast -5.
`CCOC(=O)c1c(CN2CCN(CCO)CC2)n(C)c2cc(Br)c(OC)cc12` gave CYP2C19 inh 9, PostGolgi ctrl 7, CYP2C19 activ 0.9, CYP2C9 activ 0.2, CYP2C9 inh 79* and PostGolgi yeast -3.
`Cc1nn(C)c(C(=O)Nc2ccc(Cn3cccn3)cc2)c1[N+](=O)[O-]` gave CYP2C19 inh 18, PostGolgi ctrl 11, CYP2C19 activ 0.8, CYP2C9 activ 0.6, CYP2C9 inh 40 and PostGolgi yeast 0.
For Cn1c2ccc(Cl)cc2c2nc3ccccc3nc21 the results were CYP2C19 inh -4, PostGolgi ctrl 6, CYP2C19 activ 1, CYP2C9 activ 1, CYP2C9 inh 2 and PostGolgi yeast 38*.
For Cc1cc2ccccc2c(=O)n1CC(=O)NCC(=O)N1CCN(c2ccccc2)CC1 the results were CYP2C19 inh -18, PostGolgi ctrl 7, CYP2C19 activ 1.2, CYP2C9 activ 2.4*, CYP2C9 inh -140 and PostGolgi yeast -14.
CS(=O)(=O)Nc1ccc(C(=O)N2CCN(c3ccccc3)CC2)cc1 was read as CYP2C19 inh -8, PostGolgi ctrl 0, CYP2C19 activ 1.1, CYP2C9 activ 1, CYP2C9 inh 2 and PostGolgi yeast 2.
`COc1ccc(OC)c(Nc2nc(-c3cccs3)cs2)c1` gave CYP2C19 inh 2, PostGolgi ctrl 13, CYP2C19 activ 1, CYP2C9 activ 0.9, CYP2C9 inh 12 and PostGolgi yeast -1.
COc1ccc(NC(=O)c2ccc(CNc3c(NC4CCCCC4)c(=O)c3=O)cc2)c(OC)c1 was read as CYP2C19 inh 15, PostGolgi ctrl 0, CYP2C19 activ 0.9, CYP2C9 activ 0.3, CYP2C9 inh 70* and PostGolgi yeast 0.
`Fc1cccc(NCc2ccoc2)c1` gave CYP2C19 inh -3, PostGolgi ctrl 3, CYP2C19 activ 1, CYP2C9 activ 1, CYP2C9 inh -2 and PostGolgi yeast -7.
COc1cc(C2C(C#N)=C(N)Oc3cc(N(C)C)ccc32)cc2c1OCO2 (stereo not drawn) was read as CYP2C19 inh 51*, PostGolgi ctrl 18, CYP2C19 activ 0.5, CYP2C9 activ 0.5, CYP2C9 inh 55* and PostGolgi yeast -1.
Screening c1cc(CNc2ccc3c(c2)OCCO3)ccn1 returned CYP2C19 inh 73*, PostGolgi ctrl 9, CYP2C19 activ 0.3, CYP2C9 activ 0.4, CYP2C9 inh 62* and PostGolgi yeast -2.
Screening COc1ccc(Cc2noc(-c3ccc(C)cc3)n2)cc1 returned CYP2C19 inh 8, PostGolgi ctrl 6, CYP2C19 activ 0.9, CYP2C9 activ 0.8, CYP2C9 inh 18 and PostGolgi yeast -7.
O=C(COc1cc(Cl)c(Cl)cc1Cl)Nn1cnnc1 was read as CYP2C19 inh 96*, PostGolgi ctrl 0, CYP2C19 activ 0, CYP2C9 activ 0.2, CYP2C9 inh 82* and PostGolgi yeast 10.
For NC(=O)c1c(NC(=O)CSc2nnc(Cc3ccccc3)n2Cc2ccco2)sc2c1CCC2 the results were CYP2C19 inh 25, PostGolgi ctrl 9, CYP2C19 activ 0.8, CYP2C9 activ 0.4, CYP2C9 inh 64* and PostGolgi yeast -8.
CCOC(=O)c1cc(CC)sc1NC(=O)Cc1ccsc1 was read as CYP2C19 inh 3, PostGolgi ctrl 10, CYP2C19 activ 1, CYP2C9 activ 0.9, CYP2C9 inh 14 and PostGolgi yeast 7.
For COc1ccc(C(=O)NCCn2ccc3ccccc32)cc1 the results were CYP2C19 inh 78*, PostGolgi ctrl -1, CYP2C19 activ 0.2, CYP2C9 activ 1.2, CYP2C9 inh -20 and PostGolgi yeast 7.
Screening O=c1cc(CO)oc(CN2CCN(CCO)CC2)c1O returned CYP2C19 inh 29, PostGolgi ctrl 0, CYP2C19 activ 0.7, CYP2C9 activ 0.9, CYP2C9 inh 14 and PostGolgi yeast -6.
Screening CCC(CC)C1C(C#N)=C(N)Oc2n[nH]c(-c3ccccc3)c21 (stereo not drawn) returned CYP2C19 inh 57*, PostGolgi ctrl 7, CYP2C19 activ 0.4, CYP2C9 activ 1.2, CYP2C9 inh -22 and PostGolgi yeast -4.
Screening CCOC(=O)C1=C(C)N=c2s/c(=C/c3ccco3)c(=O)n2C1c1cccc(OC)c1 (stereo not drawn) returned CYP2C19 inh 17, PostGolgi ctrl 15, CYP2C19 activ 0.8, CYP2C9 activ 0.6, CYP2C9 inh 35 and PostGolgi yeast -12.
